High-throughput results: PubChem BioAssay, National Center for Advancing Translational Sciences (NCATS)
GLA spleen mod = qHTS Assay for Inhibitors and Activators of Human alpha-Galactosidase From Spleen Homogenate; Alpha-galactosidase A (Homo sapiens), P06280; human spleen homogenate, 4MU-alpha-Gal fluorescence, 40 min; Potency, µM (doses to about 80 µM), for the others: at the top dose activity change, negative = inhibition, most hits filed as inhibitors; 240,000 compounds, 0.008% hits; AID 2107, 2009;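 note: potency is the fitted concentration of half-maximal effect; 0% = enzyme with vehicle and -100% = no enzyme basal signal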
Target sequence (P06280 32-429 limits assumed): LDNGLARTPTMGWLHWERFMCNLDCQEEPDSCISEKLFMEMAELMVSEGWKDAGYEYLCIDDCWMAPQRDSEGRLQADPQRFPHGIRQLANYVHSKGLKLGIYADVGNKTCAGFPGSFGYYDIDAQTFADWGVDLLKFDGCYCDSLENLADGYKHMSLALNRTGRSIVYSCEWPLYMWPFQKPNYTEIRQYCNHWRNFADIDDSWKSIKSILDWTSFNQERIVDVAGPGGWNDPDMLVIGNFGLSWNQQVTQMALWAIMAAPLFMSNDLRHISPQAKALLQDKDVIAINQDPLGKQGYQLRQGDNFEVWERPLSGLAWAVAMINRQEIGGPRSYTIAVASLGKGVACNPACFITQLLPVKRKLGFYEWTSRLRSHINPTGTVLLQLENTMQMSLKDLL
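Fluorogenic readout (Ex 365/Em 440 nm) of 4-methylumbelliferone released from 1 mM 4-MU-alpha-galactoside by spleen homogenate, 40 min at 37C, pH 5.0. Data normalized to no-enzyme and enzyme controls; Hill-equation AC50 from compound titrations.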
ALDH1A1 inh = qHTS Assay for Inhibitors of Aldehyde Dehydrogenase 1 (ALDH1A1). Aldehyde dehydrogenase 1A1 (Homo sapiens), P00352. Purified ALDH1A1, NADH fluorescence, propionaldehyde substrate. Potency, µM (highest dose often 75.3 µM), for the others: at the top dose activity, negative = inhibition, actives largely listed as inhibitors. 220,000 compounds, 7.3% hits; active = well fitted inhibition curve with a large enough effect, not every such curve was filed as active; inconclusive = small, poorly fitted or top-dose-only effect, or another doubt; inactive = no such curve, though single readings can be large or run the other way;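 note: potency is the fitted concentration of half-maximal effect; plate controls were no enzyme wells and a reference inhibitor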
PNC assembly inh = High Content Assay for Compounds that inhibit the Assembly of the Perinucleolar Compartment; activity change (PNC), negative = inhibition, % at 10 µM; 140,000 compounds, 3.1% hits; PC3M PTB-GFP, PNC prevalence imaging, 16 h; hits give low values; AID 2417, 2010;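 active = readout at or below -70, meaning at least 70% loss of cells showing the perinucleolar compartment, a nuclear body marking cancer cells; inconclusive = readout between -30 and a set limit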;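 note: plate controls were DMSO wells for no effect and camptothecin positive control wells for full effect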
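Read-out is percentage of cells bearing a perinucleolar compartment, from automated 20x imaging of fixed, Hoechst-stained PC3M PTB-GFP cells. Cells were seeded 4 h, then exposed 16 h to compound (23 nl of library stock) in duplicate plates.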
HPGD inh = qHTS Assay for Inhibitors of HPGD (15-Hydroxyprostaglandin Dehydrogenase). purified HPGD, NADH fluorescence kinetic, PGE2 substrate. 150,000 compounds, 4.3% hits. Potency, µM, without a hit: at the highest dose activity change, negative = inhibition, actives largely listed as inhibitors; active = well fitted inhibition curve with a large enough effect, not every such curve was filed as active; inconclusive = small, poorly fitted or top-dose-only effect, or another doubt; inactive = no such curve, though single readings can be large or run the other way; note: potency is the fitted concentration of half-maximal effect
Target sequence (P15428 whole entry, looked up): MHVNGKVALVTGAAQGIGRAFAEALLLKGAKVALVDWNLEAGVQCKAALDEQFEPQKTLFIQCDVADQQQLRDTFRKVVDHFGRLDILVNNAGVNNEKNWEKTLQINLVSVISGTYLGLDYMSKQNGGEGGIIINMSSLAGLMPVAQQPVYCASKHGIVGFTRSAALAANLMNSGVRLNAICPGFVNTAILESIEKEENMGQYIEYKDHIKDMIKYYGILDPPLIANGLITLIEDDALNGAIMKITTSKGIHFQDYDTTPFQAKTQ
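20 nM HPGD preincubated 15 min at room temperature with compound in 50 mM Tris-HCl pH 8, 0.01% Tween 20. Started with 1 mM NAD+ and 30 uM prostaglandin E2; NADH fluorescence (360/450 nm) read 5 times over 30-s intervals, last minus first.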
GLA inh pH 4.5 = qHTS Assay for Inhibitors of Human alpha-Galactosidase at pH 4.5 | Alpha-galactosidase A (Homo sapiens), P06280 | purified enzyme, 4-MU-alpha-Gal fluorescence, pH 4.5 | activity change, negative = inhibition, % at 105 µM | 230,000 tested, under 10 active;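 note: 0% = full activity with enzyme and -100% = basal without enzyme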
ALOX12 inhib = qHTS Assay for Inhibitors of 12-hLO (12-human lipoxygenase). purified 12-hLO, xylenol orange hydroperoxide absorbance. Polyunsaturated fatty acid lipoxygenase ALOX12 (Homo sapiens), P18054. 150,000 compounds, 0.12% hits. AID 1452, 2008. Potency, µM (highest dose often 57.1 µM), inactives show at the top dose activity change, negative = inhibition, actives largely listed as inhibitors; note: potency is the fitted concentration of half-maximal effect; nearly all actives have a fitted effect of over 55% in size
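150 nM 12hLO, 25 mM Hepes pH 7.0 + 0.01% Triton X-100; cpd preinc 15 min RT; 40 uM arachidonic acid, 30 min RT; Fe-XO 30 min; A573/A405 ratio as read-out.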
* marks the source's active call; other numbers are inactive results; [ ] = remark or other dose. The list is not random: actives were taken first. Their share in the collection is about 10%. Unless noted, calls come from the whole dose curve; as a rule, active = well fitted curve in the direction sought with a large enough effect; inconclusive = small, poorly fitted or top-dose-only effect, or another doubt; inactive = no such curve, though single readings can be large; an effect the other way counts as inactive or inconclusive. Unless noted, % is set by controls: 0 for no effect and ±100 for the full control effect.

Results for COc1ccc(C=NCCCN2CCOCC2)cc1 ?
GLA spleen mod: 7%; ALDH1A1 inh: 20µM*; PNC assembly inh: 2; HPGD inh: -8%; GLA inh pH 4.5: 4; ALOX12 inhib: 0%

What do the screens show for `Cc1cccc(-n2c(O)c(C=Nc3ccccc3O)c3ccccc3c2=O)n1`?
GLA spleen mod: 2%; GLA inh pH 4.5: -19

How did O=C(O)c1cnc(-c2ccccc2)nc1-c1ccccc1 do in these assays?
GLA spleen mod: -5%; ALDH1A1 inh: 6%; GLA inh pH 4.5: 2

What do the screens show for `Nc1cc(N)cc(-c2nc3ccccc3[nH]2)c1`?
GLA spleen mod: 4%; ALDH1A1 inh: inconclusive; PNC assembly inh: 20; HPGD inh: inconclusive; GLA inh pH 4.5: -10; ALOX12 inhib: -1%

How did C=CCSC1=N/C(=C\c2ccc(C(=O)O)cc2)C(=O)S1 do in these assays?
GLA spleen mod: 5%; ALDH1A1 inh: 3.5µM*; GLA inh pH 4.5: 13

What do the screens show for `O=[N+]([O-])c1ccc(NNC(=S)Nc2ccc(F)cc2)cc1`?
GLA spleen mod: 1%; ALDH1A1 inh: 1.3µM*; PNC assembly inh: inconclusive; HPGD inh: 22µM*; GLA inh pH 4.5: -4; ALOX12 inhib: inconclusive

How did Cn1c(CSc2nc3ccccc3s2)n[nH]c1=S do in these assays?
GLA spleen mod: -2%; ALDH1A1 inh: inconclusive; PNC assembly inh: 13; HPGD inh: -28%; GLA inh pH 4.5: -2; ALOX12 inhib: -2%

How did Cc1ccc(NC(=O)CSCC(=O)Nc2ncc3c(n2)CC(c2ccco2)CC3=O)cc1 (stereo not drawn) do in these assays?
GLA spleen mod: 0%; ALDH1A1 inh: 4µM*; PNC assembly inh: -85*; HPGD inh: 2%; GLA inh pH 4.5: 7; ALOX12 inhib: -9%

How did CCCCNC(=O)Cc1c(O)c2ccccc2[nH]c1=O do in these assays?
GLA spleen mod: 2%; ALDH1A1 inh: inconclusive; PNC assembly inh: -112*; HPGD inh: -25%; GLA inh pH 4.5: 2; ALOX12 inhib: 8%

What do the screens show for `CNC(=O)[C@@H](Cc1ccccc1)N(C)C(=O)[C@@H](Cc1ccc2ccccc2c1)N(C)C(=O)/C=C/CC(C)(C)N`?
GLA spleen mod: 0%; ALDH1A1 inh: -3%; HPGD inh: -2%; GLA inh pH 4.5: -5; ALOX12 inhib: -1%

Results for O=C(O)c1ccc([N+]2=Cn3c(nc4ccccc43)C2)cc1 ?
ALDH1A1 inh: 16%[13.5 µM]; HPGD inh: 0%; ALOX12 inhib: -1%[11.4 µM]

What do the screens show for `CC(C)=CCC/C(C)=C/CO/N=C1/C[C@@H](O)[C@@H](O)[C@@H]2[C@@H]3C(=O)N([C@@H](C)c4ccccc4)C(=O)[C@H]3CC[C@@H]12`?
GLA spleen mod: 3%[17.5 µM]; ALDH1A1 inh: -5%[13.5 µM]

How did COCCN(C(=O)CCc1ccc(OC)cc1)c1nnc(-c2ccncc2)s1 do in these assays?
GLA spleen mod: -4%; ALDH1A1 inh: 22µM*; GLA inh pH 4.5: -1

What do the screens show for `c1ccc(CN2CCC(Nc3nc(-c4cccs4)nc4ccccc34)CC2)cc1`?
GLA spleen mod: 5%; ALDH1A1 inh: 4%; GLA inh pH 4.5: -6

How did CCOC(=O)N1CCc2c(sc(NC(=O)CN3CCOCC3)c2C(=O)Nc2ccccc2)C1 do in these assays?
GLA spleen mod: -3%; ALDH1A1 inh: inconclusive; GLA inh pH 4.5: 0

What do the screens show for `Cc1cccc(NC(=O)CN2NS(=O)(=O)c3ccccc3C2=O)c1`?
GLA spleen mod: 4%; ALDH1A1 inh: 10µM*; PNC assembly inh: inconclusive; HPGD inh: -13%; GLA inh pH 4.5: -4; ALOX12 inhib: 6%

Results for NS(=O)(=O)c1ccc(CCNS(=O)(=O)c2ccccc2)cc1 ?
GLA spleen mod: -1%; ALDH1A1 inh: 8.9µM*; GLA inh pH 4.5: -5

Results for NS(=O)(=O)c1ccc(NC(=O)COC(=O)CCc2ccc(S(=O)(=O)N3CCOCC3)cc2)cc1 ?
GLA spleen mod: -4%; ALDH1A1 inh: inconclusive; GLA inh pH 4.5: 2

How did CNC(=O)/C(C#N)=C/c1cc(C)n(-c2ccc(N3CCOCC3)cc2)c1C do in these assays?
GLA spleen mod: 4%; ALDH1A1 inh: inconclusive; GLA inh pH 4.5: -2

What do the screens show for `O=C(Oc1ccc(NC(=O)c2cc3c(cc2Br)OCO3)cc1)c1ccccc1`?
GLA spleen mod: -9%; GLA inh pH 4.5: -2

Results for CC(=O)N1CCN(c2ccc(NC(=O)c3ccccc3Br)cc2Cl)CC1 ?
GLA spleen mod: 5%; ALDH1A1 inh: inconclusive; PNC assembly inh: inconclusive; HPGD inh: 16µM*; GLA inh pH 4.5: -2; ALOX12 inhib: 1%

What do the screens show for `O=C(COC(=O)c1cccc(NS(=O)(=O)/C=C/c2ccccc2)c1)Nc1ccccc1OC(F)F`?
GLA spleen mod: -1%; ALDH1A1 inh: inconclusive; PNC assembly inh: -11; HPGD inh: -21%; GLA inh pH 4.5: -16; ALOX12 inhib: -1%

Results for O=C(CN1CCN(c2ccc(Cl)cc2)CC1)Nc1ccc(F)c(F)c1 ?
GLA spleen mod: -12%; ALDH1A1 inh: -2%; PNC assembly inh: 45; HPGD inh: -6%; GLA inh pH 4.5: 4; ALOX12 inhib: -7%

What do the screens show for `O=C(Nc1cccc(F)c1)N1CC[C@@]2(CCCNC2)C1`?
GLA spleen mod: -8%; ALDH1A1 inh: 25µM*; HPGD inh: -10%; ALOX12 inhib: -4%

How did CCSc1nc(-c2ccccc2)nc(C(Cl)Cl)n1 do in these assays?
GLA spleen mod: 0%; ALDH1A1 inh: 8%; PNC assembly inh: -10; HPGD inh: 0%; GLA inh pH 4.5: 6; ALOX12 inhib: 2%

Results for CS(=O)(=O)N1CCC2(CC1)CN(c1cccc(-c3ccccc3)c1)C2 ?
GLA spleen mod: 3%; ALDH1A1 inh: inconclusive; HPGD inh: inconclusive; ALOX12 inhib: -14%

Results for COC(=O)CC1C(C)(C)C(=O)C2CC3C4=CC(=O)OC(c5ccoc5)[C@]4(C)CCC3[C@@]1(C)C2=O (stereo partly drawn) ?
GLA spleen mod: 5%; ALDH1A1 inh: -2%; HPGD inh: -5%; GLA inh pH 4.5: -3; ALOX12 inhib: -4%
